Gli-Sufu block – Gli-Sufu pathway antagonists, primary screen, luciferase luminescence, Sufu-KO-LIGHT cells, uHTS; Sufu-KO-LIGHT fibroblasts, Gli luciferase reporter luminescence; inhibition, % at 5 µM; 0.74% of 340,000 active;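 active = inhibition above about 55%, limit read from the data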
MPTP block – mitochondrial permeability transition pore inhibitors, primary screen, biochemical, isolated mouse mitochondria, absorbance; Ca2+ swelling absorbance, 30 min; inhibition, % at 10 µM; 1.4% of 360,000 active; AID 602449, 2012;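 active = inhibition of 50% or more, scaled per plate between neutral and stimulator controls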
GRIN3A LBD mod – binders of NR3A ligand-binding domain, primary screen, biophysical, differential scanning fluorimetry, uHTS. Glutamate receptor ionotropic, NMDA 3A (GRIN3A) ligand-binding domain. NR3A LBD differential scanning fluorimetry, Tm shift; 0% = protein alone, 100% = glycine-bound protein. Tm shift relative to glycine control, % at 25 µM. 2.5% of 340,000 active. AID 1259313, 2017;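 active = melting temperature shift of at least 10% of the positive control shift, at one fixed dose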
Beta cell apopt – inhibitors of cytokine-induced beta cell apoptosis, primary screen, luminescence; INS-1E cytokine-induced death, ATP luminescence, 48 h; percent of positive-control rescue, neutral wells zero; protection from apoptosis, % (no concentration beside the values); 0.8% of 300,000 active;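 active = Every replicate reaches about 75%, or at least half do and their mean reaches it too, limit read from the data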;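 also: higher means more ATP so stronger rescue from cytokine killing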
Mdm2 MdmX PPI – inhibitors of human Mdm2-MdmX association, primary screen, cell-based, luminescence, split luciferase, SaOS-2, uHTS; Protein Mdm4 (Homo sapiens) + E3 ubiquitin-protein ligase Mdm2 (Homo sapiens), …; SaOS-2 split-luciferase Mdm2/MdmX complementation; inhibition, % at 8 µM; 3% of 330,000 active;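 active = inhibition of at least 50% at 8 µM in the primary screen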
CSC inhib – cancer stem cell viability inhibitors, primary screen, luminescence | inhibition, % at 7.5 µM | cancer stem cell-like cells viability | 1.1% of 300,000 active; in the data active = inhibition above about 75%; tested in HMLE shEcad cells
Mdm2 MdmX conf – Mdm2-MdmX complex disruptors, retested hits, confirmation, luminescence, single concentration. Mdm2-MdmX binding, luminescent assay. shares compounds with Mdm2 MdmX PPI. 55% of 10,000 active. inhibition, % at 8 µM; in the data active = inhibition above about 40%
Full FLuc ctr – full-length luciferase signal inhibition, confirmation, counter-screen for Mdm2/MdmX interaction inhibitor project, cell-based, single concentration, SaOS-2; shares compounds with Mdm2 MdmX PPI; 77% of 6,200 active; SaOS-2 full-length luciferase counterscreen, luminescence; inhibition, % at 8 µM;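 active = mean inhibition at 8 µM reaching about 37%, which flags the compound as non-specific, limit read from the data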;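 also: p53-null SaOS-2 cells with luciferase driven by a doxycycline-inducible promoter; compound on cells about two nights before reading with doxycycline added after day one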
Numbers stand for hits. In the library only some 6.6% were active in any assay of this set; here they are far more common.

What do the screens show for `CC(=O)Nc1nc2ccccc2n1Cc1ccccc1Cl`?
Gli-Sufu block: inactive; MPTP block: inactive; GRIN3A LBD mod: inactive; Beta cell apopt: inactive; Mdm2 MdmX PPI: 66.7; CSC inhib: inactive; Mdm2 MdmX conf: 59.5; Full FLuc ctr: 66.7

What do the screens show for `O=[N+]([O-])c1cc(Cl)cc(/C=N\Nc2ccccn2)c1O`?
Gli-Sufu block: 56.8; MPTP block: inactive; GRIN3A LBD mod: inactive; Beta cell apopt: 108.9; Mdm2 MdmX PPI: 69.6; CSC inhib: 112.0; Mdm2 MdmX conf: 77.1; Full FLuc ctr: 55.0

What do the screens show for `CCOc1ccc(Br)cc1C1C(C(=O)OC)=C(N)Oc2cc(N(C)C)ccc21` (centres undefined)?
Gli-Sufu block: inactive; MPTP block: inactive; GRIN3A LBD mod: inactive; Beta cell apopt: inactive; Mdm2 MdmX PPI: 80; CSC inhib: inactive; Mdm2 MdmX conf: 55; Full FLuc ctr: 55

Results for C[C@@H]([C@H](O)c1ccccc1)N(C)C(=S)Nc1ccccc1 ?
Gli-Sufu block: inactive; MPTP block: inactive; GRIN3A LBD mod: inactive; Beta cell apopt: inactive; Mdm2 MdmX PPI: inactive; CSC inhib: inactive

What do the screens show for `CCOc1ccc2nc(NC(=O)CC3Oc4ccccc4NC3=O)sc2c1` (centres undefined)?
Gli-Sufu block: inactive; MPTP block: inactive; GRIN3A LBD mod: inactive; Beta cell apopt: inactive; Mdm2 MdmX PPI: 62; CSC inhib: inactive; Mdm2 MdmX conf: inactive; Full FLuc ctr: 63

Results for COc1cc(/C=C2\COC/C(=C\c3cc(OC)c(OC)c(OC)c3)C2=O)cc(OC)c1OC ?
Gli-Sufu block: 55; MPTP block: inactive; GRIN3A LBD mod: inactive

What do the screens show for `COc1ccc(OC2C(=O)N(Cc3ccc(F)cc3)C2c2ccc(OC)c(OC)c2)cc1` (centres undefined)?
Gli-Sufu block: inactive; MPTP block: inactive; GRIN3A LBD mod: inactive; Mdm2 MdmX PPI: inactive

How did CNC(=O)N(O)C1N(/N=C/c2ccc(N(C)C)cc2)C(=S)SC1(C)C (centres undefined) do in these assays?
Gli-Sufu block: inactive; MPTP block: inactive; GRIN3A LBD mod: inactive; Beta cell apopt: inactive; Mdm2 MdmX PPI: inactive; CSC inhib: inactive

How did Cc1nn(C)c(C)c1/C=N/NC(=O)C(C)(C)Oc1ccc(Cl)cc1 do in these assays?
Gli-Sufu block: inactive; MPTP block: inactive; GRIN3A LBD mod: inactive; Beta cell apopt: inactive; Mdm2 MdmX PPI: inactive

What do the screens show for `Cc1ccc2c(c1)c1c3n2CCN(C(=O)C2CC2)C3CCC1` (centres undefined)?
Gli-Sufu block: inactive; MPTP block: inactive; GRIN3A LBD mod: inactive; Beta cell apopt: inactive; Mdm2 MdmX PPI: inactive; CSC inhib: inactive

Results for COC(=O)c1ccn(CSc2cc(Cl)ccc2Cl)n1 ?
Gli-Sufu block: inactive; MPTP block: inactive; GRIN3A LBD mod: inactive; Beta cell apopt: inactive; Mdm2 MdmX PPI: inactive; CSC inhib: inactive

How did CCOc1ccc(NC(=O)NCCCCc2ccccc2)cc1 do in these assays?
Gli-Sufu block: inactive; MPTP block: inactive; GRIN3A LBD mod: inactive; Beta cell apopt: inactive; Mdm2 MdmX PPI: 50; CSC inhib: inactive; Mdm2 MdmX conf: inactive

How did COc1ccc(NC(=O)O/N=C/c2ccccc2)cc1 do in these assays?
Gli-Sufu block: inactive; MPTP block: inactive; GRIN3A LBD mod: inactive; Beta cell apopt: inactive; Mdm2 MdmX PPI: inactive; CSC inhib: inactive

Results for CCOC(=O)c1ccc(NC(=O)Nc2cc(C)cc(C)n2)cc1 ?
Beta cell apopt: inactive; Mdm2 MdmX PPI: 50; CSC inhib: inactive; Mdm2 MdmX conf: inactive

Source: PubChem
